HTR5A ag: counter-screen for OPRM1-OPRD1 agonists: human HTR5A agonism | HTR5A agonist assay, luminescence, cell-based | actives 0.61% (n = 340,000) | AID 504692 | activation, % at 9.3 µM; in the data active = activation mostly above about 9.5%, no sharp cut-off; inactive = mostly below about 7.6%;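 also: 0% = cells with vehicle only and 100% = reference agonist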
Target sequence (P47898 whole entry, looked up): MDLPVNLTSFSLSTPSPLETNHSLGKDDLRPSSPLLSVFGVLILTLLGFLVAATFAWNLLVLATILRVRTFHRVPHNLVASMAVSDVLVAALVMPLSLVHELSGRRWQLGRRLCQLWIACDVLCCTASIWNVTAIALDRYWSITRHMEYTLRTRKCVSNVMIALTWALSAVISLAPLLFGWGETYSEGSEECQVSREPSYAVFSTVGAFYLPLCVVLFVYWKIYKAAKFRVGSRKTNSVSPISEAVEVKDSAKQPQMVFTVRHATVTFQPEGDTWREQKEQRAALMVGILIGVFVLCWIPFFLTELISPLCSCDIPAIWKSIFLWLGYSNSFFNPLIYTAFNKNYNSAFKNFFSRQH
MOR-DOR ag: agonists of human mu-delta opioid receptor heterodimerization. cells, OPRM1-OPRD1 heterodimerization, luminescence. activation, % at 9.3 µM. actives 0.3% (n = 340,000). AID 504326;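 also: 0% = vehicle-treated cells and 100% = reference agonist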
OPRM1-OPRD1 inv: inverse agonists of human mu-delta opioid receptor heterodimerization; P35372+P41143; cell-based MOR-DOR heterodimer luminescence, inverse agonism; inhibition, % at 9.3 µM; actives 0.21% (n = 340,000); in the data active = inhibition above about 22%, passing the limit was not always enough;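 also: 0% = cells with DMSO and 100% = wells without cells with DMSO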
NALP1 yeast inh: inhibitors of NALP1 inflammasome in yeast | S. cerevisiae NALP1/ASC/caspase-1 growth, X-gal OD620, 72 h | inhibition, % at 10 µM | actives 0.61% (n = 280,000); in the data active = inhibition mostly above about 24%, no sharp cut-off; inactive = mostly below about 32%
HTR5A inv ag: HTR5A inverse agonism, opioid heterodimer counter-screen; P47898; HTR5A cell line, luminescence; inhibition, % at 9.3 µM; actives 0.083% (n = 340,000); AID 504634; in the data active = inhibition mostly above about 23%, no sharp cut-off; inactive = mostly below about 18%;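 also: 0% = cells with DMSO and 100% = no-cell wells with DMSO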
PolyA inhibitor: inhibitors of polyadenylation in S. cerevisiae; S. cerevisiae SKY197-pL101 polyadenylation reporter, beta-gal luminescence; efflux-impaired pdr1/pdr3 knockout yeast; score 100 = 6 SD above DMSO; activity score, % at 12 µM; actives 0.02% (n = 300,000); AID 1875;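 active = lowest replicate activity score at least 50, where 100 means six control SD above control mean; inconclusive = lowest score under 50 but half or more replicates reach 50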;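 also: yeast exposed to compound for 9 h at 30 °C; higher score means more reporter readthrough which indicates perturbed polyadenylation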
MOR-DOR ag conf: OPRM1-OPRD1 heterodimer agonism, confirmation; shares compounds with MOR-DOR ag; cells, MOR-DOR heterodimerization, luminescence complementation; activation, % at 9.3 µM; actives 45% (n = 830); AID 504904;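 also: 0% = vehicle-treated cells and 100% = reference agonist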
HTR5A ag ctr2: counter-screen for OPRM1-OPRD1 agonists: human HTR5A agonism | HTR5A agonist counterscreen, cell luminescence | actives 8% (n = 830) | activation, % at 9.3 µM | shares compounds with MOR-DOR ag; in the data active = activation above about 17%;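 also: 0% = vehicle-treated cells and 100% = reference agonist response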
The depositor's hits bear a star; i = inactive; ? = inconclusive; · = no result given. Hits are enriched below; roughly 1.6% of the tested compounds scored in any of these assays. Rule as the data show it, unless noted: active = activation above about 18%; inactive = the rest.

SMILES	HTR5A ag	MOR-DOR ag	OPRM1-OPRD1 inv	NALP1 yeast inh	HTR5A inv ag	PolyA inhibitor	MOR-DOR ag conf	HTR5A ag ctr2
CCn1c(/C=C/c2c(C)[nH]c3ccccc23)nc2ccccc2c1=O	-2	27*	-146	6	-1	-12	1	-1
Cc1ccc2nc(SC(C(=O)Nc3ccc(F)cc3)c3ccccc3)[nH]c2c1 (stereo unspecified)	6	24*	-119	24	-4	4	454*	-2
Cc1ccc(NC(=O)CSc2nnc(-c3cccs3)o2)cc1S(=O)(=O)N1CCCCC1	4	-1	7	30	13	-20	·	·
CCn1c(=O)c(C(=O)NCc2cccnc2)c(O)c2ccccc21	-1	19*	-111	22	2	11	29*	0
C=CCNc1nc(N2CCCCC2)c(C#N)c2c1CN(Cc1ccccc1)CC2	0	-1	5	4	-11	-4	·	·
Cc1ccc(/C=N/NC(=O)CSc2nnc(-c3ccc(Cl)cc3)n2-c2ccc(Cl)cc2)o1	11	37*	-186	4	-32	13	18	17*
O=C(N/N=C/c1ccc([N+](=O)[O-])cc1)c1ccc(COc2ccccc2-c2ccccc2)cc1	-3	-1	4	13	-53	7	·	·
O=C(CSc1nnc(-c2csc3c2CCCC3)o1)Nc1ccccc1	10	2	-13	30	-28	2	·	·
CC1CCCN(S(=O)(=O)c2ccc(NC(=O)[C@@H]3CCCN3C(=O)c3cccs3)cc2)C1 (stereo partly specified)	2	0	-1	·	3	·	·	·
CCOC(=O)N1CCc2c(sc3nc4n(c(=O)c23)N=C(c2ccc(OC)cc2)CS4)C1	-1	26*	-132	-12	23	17	4	2
CC[C@]1(C(=O)OC)[C@H]2C(=O)N(Cc3ccccc3)C(=O)[C@H]2[C@H]2CN=C(SCc3ccc(C)cc3)N21	-4	-1	6	·	14	·	·	·
CCN1C(=O)[C@H]2[C@@H](c3ccc(Cl)cc3)N3C(=O)CN(CCOC)C(=O)[C@@]3(Cc3ccccc3)[C@H]2C1=O	4	-2	8	-3	-10	-11	·	·
CN(C)C(CNC(=S)Nc1ccc(Cl)cc1)c1cccnc1 (stereo unspecified)	0	264*	i	5	3	11	-1	-1
COc1ccc2c(CC(=O)Nc3ccc(OC)c(NS(=O)(=O)c4ccc(F)cc4)c3)coc2c1	3	19*	-118	19	-9	2	6	1
Cc1ccc(N(CC(=O)Nc2c(C)n(C)n(-c3ccccc3)c2=O)S(C)(=O)=O)c(C)c1	2	0	0	2	5	8	·	·
Cc1ccc(C)c(-n2cc(CNC(C)Cn3cncn3)c(-c3ccccc3)n2)c1 (stereo unspecified)	-7	39*	-201	-11	-13	-2	36*	3
O=C(CNC(=O)c1ccccc1F)N/N=C/c1cccnc1	-1	-1	6	0	3	-5	·	·
O=C(O)CN(c1ccccn1)S(=O)(=O)c1ccc(Cl)cc1	4	0	2	13	-13	5	·	·
COc1ccc(CN2CCC(n3nccc3NC(=O)CCc3ccccc3)CC2)c(C)c1C	-1	23*	-117	11	-2	0	4	-2
COC(=O)c1cc2c(n1S(=O)(=O)c1ccc(C)cc1)C(=O)C(=O)c1[nH]cc(C(=O)OCc3ccccc3)c1-2	5	21*	-92	·	-19	·	73*	12
N#CCC(=O)N/N=C/c1cn(Cc2ccc(Cl)c(Cl)c2)c2ccccc12	6	19*	-97	26	6	-9	14	6
O=C(CNc1ccc2ccccc2c1)N/N=C/c1ccc([N+](=O)[O-])o1	9.3*	38*	-186	27	-22	-12	6	7
Oc1ccccc1/C=N/[n+]1ccccc1	-3	0	-1	3	-6	-2	·	·

Screening data deposited in PubChem BioAssay by several laboratories.
